According to PubChem BioAssay (Tox21):
Inconclusive results are not listed. The source made the active and inactive calls. Unless noted, the call rests on the fitted dose curve; in most records, active means well fitted curve in the direction sought with a large enough effect in the repeat runs; inconclusive means weak or mixed curves; inactive means no such curve, though single readings can be large; an effect the other way counts as inactive or inconclusive.

Columns and labels:
[1] = qHTS assay to identify small molecule antagonists of the vitamin D receptor (VDR) signaling pathway - cell viability counter screen (AID 743225); further: nearly all actives have a fitted effect of over 50% in size
Outline: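 Parallel cytotoxicity test: VDR-UAS-bla HEK 293T, 3 nM (final) 1-alpha,25-dihydroxyvitamin D3 with test compound, 16 h, 37C. Endpoint is CellTiter-Glo luminescence in the same wells.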

[2] = qHTS assay to identify small molecule agonists of the NFkB signaling pathway - cell viability counter screen (AID 1159515; calls by dose curve; further: series mostly up to about 61 µM; nearly all actives have a fitted effect of over 55% in size)
Outline: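 NFkB-bla ME-180 cells, 2,000/well, were plated overnight at 37 C, 5% CO2, then exposed to compounds in DMSO for 5 hr. After the bla FRET read, CellTiter-Glo was added to the same wells; luminescence was read after 30 min at room temperature.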

[3] = qHTS assay to identify small molecule agonists of the endoplasmic reticulum stress response signaling pathway (AID 1159516; active means well fitted activation curve with a large enough effect in the signal ratio in the repeat runs, not every such curve was filed as active; the % refers to the signal ratio)
Outline: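 CellSensor ESRE-bla HeLa cells, carrying a beta-lactamase reporter driven by the ER stress response element, were plated overnight and exposed to compounds for 5 hr at 37 C. Reporter activity was read as FRET substrate fluorescence after 2 hr at room temperature.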

[4] = qHTS assay to identify small molecule agonists of the endoplasmic reticulum stress response signaling pathway - cell viability counter screen (AID 1159517; calls by dose curve; further: series mostly up to about 61 µM; nearly all actives have a fitted effect of over 50% in size)
Outline: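 Cells, HeLa ESRE-bla; density, 1,500/well; dosing, 5 hr at 37 C, 5% CO2; readout, CellTiter-Glo luminescence after 30 min RT.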

[5] = qHTS assay to identify small molecule antagonists of the retinoid-related orphan receptor gamma (ROR-gamma) signaling pathway - cell viability counter screen (AID 1159520); further: nearly all actives have a fitted effect of over 50% in size
Outline: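 Cytotoxicity was read from cellular ATP (CellTiter-Glo luminescence) after 16 hr at 37 C with 1 uM doxycycline induction. The inducer was added 2 hr after compound transfer to Tet-on ROR gamma CHO cells.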

[6] = target: Nuclear receptor ROR-gamma (Homo sapiens) (UniProt P51449); experiment: qHTS assay to identify small molecule antagonists of the retinoid-related orphan receptor gamma (ROR-gamma) signaling pathway (AID 1159521;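 further: CHO cells with doxycycline inducible ROR-gamma driving an RORE luciferase reporter; top concentration of the series differs between compounds; nearly all actives have a fitted effect of over 50% in size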)
Outline: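 Decreased RORE-driven luciferase luminescence indicates antagonism. Tet-on RORγ CHO cells received compound, then 1 uM final doxycycline 2 h later; signal read after 16 h incubation.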

[7] = qHTS assay to identify small molecule agonists of the AP-1 signaling pathway - cell viability counter screen (AID 1159525; calls by dose curve; further: nearly all actives have a fitted effect of over 55% in size)
Outline: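 Luminescent ATP readout (Cell Titer Glo, 30 min RT), normalised to DMSO and tetra n-octyl ammonium bromide controls. Cells were ME-180 AP-1-bla in 0.5% dialyzed FBS Opti-MEM, with a 5 h, 37 °C compound exposure.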

[8] = qHTS assay to identify small molecule agonists of the AP-1 signaling pathway (AID 1159526; calls by dose curve)
[9] = target: Retinoic acid receptor RXR-alpha (Homo sapiens) (UniProt P19793); experiment: qHTS assay to identify small molecule agonists of the RXR signaling pathway (AID 1159527; calls by dose curve; further: nearly all actives have a fitted effect of over 35% in size)
Chain of Retinoic acid receptor RXR-alpha (Homo sapiens) (P19793 whole entry, looked up): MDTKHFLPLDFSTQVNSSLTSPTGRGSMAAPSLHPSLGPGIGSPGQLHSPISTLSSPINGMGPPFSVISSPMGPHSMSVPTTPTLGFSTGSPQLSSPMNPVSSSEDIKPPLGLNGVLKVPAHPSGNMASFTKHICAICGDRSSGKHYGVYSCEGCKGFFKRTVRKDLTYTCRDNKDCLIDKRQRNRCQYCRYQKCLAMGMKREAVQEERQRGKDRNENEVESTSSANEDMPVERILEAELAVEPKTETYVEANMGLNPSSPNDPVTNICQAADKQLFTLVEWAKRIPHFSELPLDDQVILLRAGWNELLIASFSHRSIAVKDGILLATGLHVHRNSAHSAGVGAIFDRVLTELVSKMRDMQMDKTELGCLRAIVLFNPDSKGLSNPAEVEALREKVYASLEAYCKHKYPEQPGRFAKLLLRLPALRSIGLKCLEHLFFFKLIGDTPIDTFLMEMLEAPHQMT
Outline: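 16 hr incubation of compound-treated RXR-alpha-UAS-bla HEK 293T cells (2% charcoal-stripped FBS, 37 C) preceded a 2 hr room-temperature LiveBLAzer FRET substrate step and blue/green fluorescence measurement.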

[10] = qHTS assay to identify small molecule agonists of the RXR signaling pathway - cell viability counter screen (AID 1159529)
Outline: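 In this parallel viability measure, GeneBLAzer RXR-alpha HEK 293T cells (2% charcoal-stripped FBS) were given a 5 hr preincubation, treated with compounds 16 hr at 37 C, and read by CellTiter-Glo luminescence.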

[11] = qHTS assay to identify small molecule antagonists of the retinoid acid receptor (RAR) signaling pathway - cell viability counter screen (AID 1159551); further: nearly all actives have a fitted effect of over 35% in size
Outline: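 C3RL4 cells were seeded overnight at 37 C, then treated with compounds plus 1 uM (final) retinol for 6 h at 37 C. Viability was read as ATP by CellTiter-Glo luminescence after 30 min at room temperature.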

[12] = qHTS assay to identify small molecule antagonists of the estrogen related receptor (ERR) signaling pathway from Tox21 library - cell viability counter screen (AID 1224834); further: nearly all actives have a fitted effect of over 30% in size
Outline: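 ERR reporter cells were plated 6 h before compound addition, then exposed to test compounds in DMSO for 17.5 h at 37 C. Viability was read as CellTiter-Fluor fluorescence after a 30-minute incubation at 37 C.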

[13] = qHTS assay to identify small molecule antagonists of the retinoic acid receptor (RAR) signaling pathway (AID 1159552; further: nearly all actives have a fitted effect of over 50% in size)
Outline: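 C3RL4 RARE-luc cells, overnight plating; retinol 1 uM final added right after compound; 6 hr 37 C; luciferase read at 30 min RT.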

[14] = qHTS assay to identify small molecule agonists of the retinoic acid receptor (RAR) signaling pathway (AID 1159553)
Outline: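 C3RL4 cells carrying a RARE luciferase reporter were plated overnight at 37 C, then exposed to compounds in DMSO for 6 hr at 37 C and 5% CO2. Luminescence was read 30 min after luciferase reagent addition at room temperature.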

[15] = qHTS assay to identify small molecule antagonists of the estrogen related receptor (ERR) signaling pathway - cell viability counter screen (AID 1224818);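 further: series mostly up to about 46 µM; viability measured after 17.5 h of compound exposure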
Outline: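 ERR reporter cells plated 6 h at 37 C/5% CO2, then compounds in DMSO pin-transferred and incubated 17.5 h at 37 C. Viability read as CellTiter-Fluor fluorescence after 30 min at 37 C.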

[16] = qHTS assay to identify small molecule antagonists of the estrogen related receptor (ERR) signaling pathway (AID 1224819)
Outline: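 ERR reporter cells were plated at 2,000 cells/well and left 6 h at 37 C/5% CO2 before pin-tool transfer of compounds in DMSO. After 18 h at 37 C, One-Glo was added and luminescence was read 30 min later at room temperature.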

[17] = qHTS assay to identify small molecule agonists of the estrogen related receptor (ERR) signaling pathway (AID 1224820)
Outline: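 ERR reporter cells (NTP line) plated 2,000/well, incubated 6 h at 37 C/5% CO2, then pinned with compounds in DMSO and held 18 h at 37 C. One-Glo added; luminescence read after 30 min at room temperature.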

[18] = test system: estrogen-related receptor alpha (ERRalpha) with PGC-1alpha coactivator, human; experiment: qHTS assay to identify small molecule antagonists of the estrogen related receptor signaling pathway with the pleiotropic PPARgamma coactivator (PGC) (AID 1224821; calls by dose curve)
Outline: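 Cells engineered for PGC/ERR signalling (line from NTP) were plated 6 h at 37 C/5% CO2, then exposed to DMSO-dissolved compound for 18 h at 37 C. Luciferase activity was read by One-Glo luminescence after 30 min at room temperature.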

[19] = qHTS assay to identify small molecule antagonists of the estrogen related receptor signaling pathway with the pleiotropic PPARgamma coactivator (PGC) cell viability counter screen (AID 1224822; further: series mostly up to about 46 µM)
Outline: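 PGC/ERR cells were seeded at 2,000 cells/well, rested 6 h at 37 C/5% CO2, then given compounds in DMSO by pin tool and incubated 17.5 h at 37 C. Viability came from CellTiter-Fluor fluorescence after 30 min.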

[20] = qHTS assay to identify small molecule agonists of the estrogen related receptor signaling pathway with the pleiotropic PPARgamma coactivator (PGC) (AID 1224823)
Outline: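 PGC/ERR reporter cells were seeded, rested 6 h at 37 C/5% CO2, then exposed to compounds in DMSO by pin transfer for 18 h at 37 C. Luciferase activity was read as luminescence after One-Glo reagent and 30 min at room temperature.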

Measured: Potency

CC1(C)OC[C@@H](COC(=O)CCc2ccc(OC[C@@H](O)CNCCNC(=O)N3CCOCC3)cc2)O1
not listed: [13] | [14] | [15] | [16] | [17] | [18] | [19] | [20]
inactive: all other assays above

CC[C@H]1OC(=O)[C@H](C)[C@@H](O[C@H]2C[C@@](C)(OC)[C@@H](O)[C@H](C)O2)[C@H](C)[C@@H](O[C@@H]2O[C@H](C)C[C@H](N(C)C)[C@H]2O)[C@](C)(OC)C[C@@H](C)C(=O)[C@H](C)[C@@H](O)[C@]1(C)O
inactive: [1] | [2] | [3] | [4] | [5] | [6] | [7] | [8] | [9] | [10] | [11]

COC(=O)Nc1ccc(Cl)c(Cl)c1
not listed: [10] | [15] | [16] | [17] | [18] | [19] | [20]
inactive: all other assays above

CCOC(=O)CCC(=O)OCC
not listed: [10] | [14] | [15] | [16] | [17] | [18] | [19] | [20]
inactive: all other assays above

CN(C)C(=O)Oc1ccc[n+](C)c1
not listed: [11] | [13] | [14]
inactive: all other assays above

CC[N+](CC)(CC)CCOc1cccc(OCC[N+](CC)(CC)CC)c1OCC[N+](CC)(CC)CC
not listed: [1] | [11] | [13] | [14] | [16] | [17] | [18] | [20]
inactive: all other assays above

CCCCCC(=O)OCCc1ccccc1
inactive: [2] | [3] | [4] | [5] | [6] | [7] | [8] | [9] | [10] | [12]

CCCCCCCCCCCCCCC(=O)O
inactive: [1] | [2] | [3] | [4] | [5] | [6] | [7] | [8] | [9] | [10] | [12]

OCCCCCO
not listed: [13] | [14] | [15] | [16] | [17] | [18] | [19] | [20]
inactive: all other assays above
